PubChem BioAssay (NCI)
This is part of a sample that, as a whole, favours compounds with a hit. Of some 83,000 tested, about 20% had one in any assay.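 Testing used 96-well plates and a 48-hour single-concentration exposure. Example: -40 means 40% of the starting cells died.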 Values without a mark were called inactive. Calls of active or inactive are those of the source. The calls were made as follows: active = growth percent below 10; inactive = the rest.

Assays:
Assay in all cases: NCI-60 one-dose screen, 48 h (100 = growth as untreated, 0 = no growth, -100 = all killed)
Conditions in all cases: 10 µM unless noted
T-47D breast = system: T-47D breast
BT-549 breast = system: BT-549 breast
SW-620 colon = system: SW-620 colon
MCF7 breast = system: MCF7 breast
HCT-116 colon = system: HCT-116 colon
HCC-2998 colon = system: HCC-2998 colon
KM12 colon = system: KM12 colon
MDA-MB-435 melanoma = system: MDA-MB-435 melanoma

Row | SMILES | growth (T-47D breast) | growth (BT-549 breast) | growth (SW-620 colon) | growth (MCF7 breast) | growth (HCT-116 colon) | growth (HCC-2998 colon) | growth (KM12 colon) | growth (MDA-MB-435 melanoma)
1 | COC(=O)c1c(C(=O)OC)c2n(CC(=O)Nc3cccc4cccnc34)c3ccccc3n2c1C(=O)c1ccc(C)cc1 | 83.4% | 110% | 95.1% | 93.4% | 49.5% | 103% | 109% | 
2 | COc1ccc(NS(=O)(=O)c2ccc(-c3cnc(C4CC4)o3)cc2)cc1Cl | 30.3% | 57.5% | 22.6% | 17.4% | 26.7% | 53.1% | 22.7% | 
3 | O=S(=O)(Nc1cc(Cl)cc(Cl)c1)c1ccc(-c2cnc(C3CC3)o2)cc1 | 41.7% | 58.4% | 26.1% | 20.9% | 31.3% | 56.7% | 24.2% | 
4 | COc1ccc(-c2nnc(/N=C3/C(=O)Nc4ccc(Br)cc43)o2)cc1 | 104% | 103% | 100% | 78.8% | 101% | 115% | 89.7% | 
5 | C#CCOc1ccc(/C=N/Nc2nc(-c3cc4cc(Br)cc(Br)c4oc3=O)cs2)cc1 | 88.6% |  | 104% | 65.9% | 91.8% | 108% | 88% | 91.8%
6 | C(=C(\C1=NCCN1)n1cnc2ccccc21)/c1ccc2ccccc2c1 | 57.1% | 48.5% | 67.9% | 30.4% | 67.1% | 71.5% | 69.2% | 
7 | c1cncc(-c2cn3nc(-c4c[nH]c5ccccc45)sc3n2)c1 | 69.7% | 33.3% | 28.6% | 34.7% | 28.8% | 59.1% | 26.6% | 
8 | COC(=O)Nc1ccc(-c2nc(-c3cccc(O)c3)c(-c3ccnc(Br)c3)[nH]2)cc1 | 34.7% | 66.1% | 70.3% | 14.6% | 49.7% | 84.7% | 50.7% | 
9 | C#CCOc1ccc(/C=N/Nc2nc(-c3cc(Cl)ccc3Cl)cs2)cc1 | 37.4% |  | 93.9% | 9.62% (active) | 86.6% | 95.8% | 72.5% | 102%
10 | O=C(CN1CCN(c2cc(=O)n(-c3ccccc3)c3ccccc23)CC1)Nc1ccc([N+](=O)[O-])cc1 | 64.9% | 94.5% | 92.3% | 88.2% | 92.6% | 105% | 92.9% | 
11 | NS(=O)(=O)Oc1ccc2nc(Nc3ccc(F)c(F)c3)ccc2c1 | 90% |  | 105% | 93.2% | 92.2% | 90.3% | 58.9% | 
12 | COc1cc(/C=C/C(=O)c2ccc(N3CCN(C)CC3)cc2)ccc1F | 44.4% |  | 33% | 24.9% | 27.8% | 73% | 36.7% | 54.7%
13 | Nc1nc(-c2cccc([N+](=O)[O-])c2)c(N=Nc2ccccc2Cl)s1 | 57.9% | 71.6% | 54.7% | 66.6% | 32.6% |  | 67.4% | 
14 | CC(=O)Nc1ccc(NC(=O)Nc2cccc(-c3nc(-c4ccc(NC(=O)c5cccs5)cc4Cl)no3)c2)cc1C(F)(F)F | -59.4% (active) | -26.7% (active) | -51.3% (active) | -58.1% (active) | -22.2% (active) | -65.1% (active) | -50.1% (active) | 
15 | CN(c1ccc(Br)cc1)S(=O)(=O)c1ccc(-c2cnc(C3CC3)o2)cc1 | 55.1% | 19.3% | 27.9% | 21.1% | 14.5% | 16.4% | 23.2% | 
16 | C/C(=C(/c1ccc(O)cc1)c1ccc(OCCN2CCCC2)cc1)c1ccc(Cl)cc1 | 24.9% | 89.6% | -57.1% (active) | 5.58% (active) | 36.6% |  | 46.5% | 
17 | O=C(NCCCCCCNC(=O)c1c2c(nc3ccccc13)-c1cccnc1SC2)c1c2c(nc3ccccc13)-c1cccnc1SC2 | 79.7% |  | 39.2% | 76.1% | 66.3% | 44.6% | 74.7% | 56.8%
18 | C#C[C@]1(O)CC[C@H]2[C@@H]3CC=C4c5sc(C6CC6)nc5CC[C@]4(C)[C@H]3CC[C@@]21C | 73.8% | 90.5% | 91.2% | 64.7% | 71.4% | 83.6% | 57.4% | 
